TROY signal inh: blocks TROY-dependent signaling in reporter cells; AID 1347056; Q293 LMP1-TROYcd NF-kB luciferase reporter, 4 h; 360,000 compounds, 0.98% hits; inhibition, % at 10 µM;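 active means compounds whose plate-normalised and pattern-corrected inhibition of the luciferase reporter signal at the single screening dose is 50% or more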
EBV LMP1 NFkB: reduces LMP1-driven NF-kappaB luciferase signal. LMP1-induced NF-kappaB luciferase reporter cells, luminescence. inhibition, % at 12.5 µM. 350,000 compounds, 0.69% hits; in the data active means inhibition above about 41%; inconclusive means no clear call, values can overlap the other calls
MITF TRPM1 inh: inhibitors of MITF-driven TRPM1 promoter in melanoma cells | SK-MEL-5 TRPM1 promoter luciferase, 24 h | inhibition, % at 12.5 µM | 330,000 compounds, 0.83% hits;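 active means mean inhibition across replicates of 60% or more, whatever share of single replicates reaches that level; inconclusive means some that reach 60%, reason not given; inactive means mean inhibition across replicates below 60%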
LGR2 inh: blocks bursicon-induced cAMP signaling via Drosophila LGR2. inhibition, % at 9.99 µM. HEK293 LGR2, CRE-luciferase, bursicon-stimulated, 4 h. AID 720647. 380,000 compounds, 0.35% hits;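 active means drop in luminescence signal, shown as inhibition above about 50% in the replicate tests, limit read from the data, passing the limit was not always enough; inconclusive means probably only some replicates passing the limit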;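 further: agonist challenge used bursicon conditioned medium at about half maximal strength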
MITF act: MITF TRPM1 promoter activation in melanoma cells | SK-MEL-5 TRPM1-promoter luciferase, 24 h; % of positive control, neutral wells = 0 | activation, % at 12.5 µM | 300,000 compounds, 0.75% hits | AID 588334;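 active means mean activation of at least 80% with every replicate also reaching 80%; inconclusive means mean reaches 80% but some replicate falls short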
TWEAK-Fn14 inh: blocks TWEAK-Fn14 interaction in a reporter cell assay. inhibition, % at 10 µM. TWEAK-stimulated Fn14 reporter cells, luciferase luminescence, 8 h. AID 1159606. 360,000 compounds, 2% hits; in the data active means inhibition above about 50%
A number is an active result; - = inactive; ? = inconclusive; . = no result shown. Only some compounds are listed: those with a hit (about 3% of all), similar ones and a draw of the others.

SMILES	TROY signal inh	EBV LMP1 NFkB	MITF TRPM1 inh	LGR2 inh	MITF act	TWEAK-Fn14 inh
C[C@@H]1CN([C@@H](C)CO)C(=O)c2cc(NC(=O)Nc3ccc(C(F)(F)F)cc3)ccc2O[C@H]1CN(C)C(=O)Nc1cccc2ccccc12	.	.	.	-	.	.
COc1ccc(C2c3ccc4ccccc4c3Oc3ncn(CCCO)c(=N)c32)cc1 (centres undefined)	-	-	-	-	.	-
CC(C)(C)c1ccc(C(=O)NNc2ncccc2-n2cccc2)cc1	53	-	-	-	-	-
CC(=O)Nc1ccc(NC(=O)COC(=O)Cc2c[nH]c3ccccc23)cc1	-	-	-	-	-	-
CNC[C@@H]1OCCCC[C@H](C)Oc2ccc(NC(=O)Cc3ccccc3)cc2C(=O)N([C@H](C)CO)C[C@@H]1C	.	.	.	-	.	.
O=C(CN(Cc1cccs1)S(=O)(=O)c1ccc(S(=O)(=O)NC2CCCCC2)cc1)Nc1ccccc1	-	-	-	-	-	69
O=C(O)c1ccc(N/N=C/c2c(F)cccc2Cl)cc1	-	-	-	76	-	95
CC(C)(C)C(=O)c1sc(Nc2ccccc2)nc1N	-	-	-	-	122	-
Cc1cc(F)ccc1S(=O)(=O)Nc1ccccc1C(=O)Nc1ccccc1-c1nc2ccccc2[nH]1	70	-	?	.	-	102
O=C(NC(=S)N1CCCc2ccccc21)c1ccco1	52.6	-	-	-	-	51.9
CN(C)CCNc1ncnc2c1cnn2-c1ccc(Cl)cc1	-	-	-	-	-	-
C[C@H]1CCC[C@]2(C)C[C@H]3OC(=O)C(CN4CCCCCC4)[C@H]3C=C12 (some centres undefined)	-	-	78	-	-	73
CN(C)C(=O)[C@H]1[C@H](CO)[C@H]2Cn3c(ccc(C4=CCCC4)c3=O)[C@H]2N1Cc1ccccn1	.	.	.	-	.	.
N#C/C(=C\c1ccc([N+](=O)[O-])cc1)c1ccccn1	-	-	-	-	-	-
O=C(CCl)N1CCCC1c1ccc2c(c1)OCCO2 (centres undefined)	-	-	90	-	-	-
O=C(Nc1ccc(-c2nc3ccccc3o2)c(O)c1)c1cc(-n2cnnc2)ccc1Cl	-	-	-	.	-	66.2
O=C(NNC(=S)Nc1ccccc1Cl)c1ccccc1Cl	-	-	-	-	-	-
O=C(O)c1ccc(N/N=C/c2ccc(C(F)(F)F)cc2)cc1	-	44	68	93	-	90
CC(C)C#Cc1ccc([C@H]2[C@@H](CO)N3C(=O)CN(C(=O)C4CCCCC4)C[C@@H]23)cc1	.	.	.	-	.	.
C[C@H]1CN([C@@H](C)CO)C(=O)c2cc(NC(=O)CCCCCC(=O)Nc3ccccc3N)ccc2O[C@H]1CN(C)C(=O)Nc1ccc(F)cc1	.	.	.	-	.	.
CCc1nonc1NC(=O)c1oc2cc(C)c(C)cc2c1C	-	-	-	-	86	-
CCCOc1cccc(-c2cc(C(=O)N/N=C/c3cccnc3)c3ccccc3n2)c1	-	.	-	-	-	-
Cc1ccnc(SCC(=O)N2CCc3ccccc32)n1	-	-	-	-	86	-
CO[C@H]1CN(C)C(=O)c2cc(NS(=O)(=O)CC(F)(F)F)ccc2OC[C@@H](C)N(Cc2ccccn2)C[C@@H]1C	.	.	.	-	.	.
CCC(C)n1c(SCC(=O)NCc2ccco2)nnc1-c1cccc(S(=O)(=O)N2CCOCC2)c1 (centres undefined)	-	-	-	-	-	-
SMILES	TROY signal inh	EBV LMP1 NFkB	MITF TRPM1 inh	LGR2 inh	MITF act	TWEAK-Fn14 inh
CC=Cc1ccc2n(c1=O)C[C@@H]1[C@@H](CO)[C@H](C(=O)NCCC)[C@H]2N1C(=O)c1ccccc1 (mixture of isomers)	.	.	.	-	.	.
CCCC(=O)Nc1ccc2c(c1)OC[C@H](C)N(Cc1ccccc1F)C[C@H](C)[C@@H](OC)CN(C)C2=O	.	.	.	-	.	.
CCOC(=O)c1sc2nc(NC(=O)C(C)(C)C)sc2c1C	68	-	-	-	-	65
CC(C)=C1C2CCC1C(C(=O)Nc1sc(C)c(-c3ccc(C(C)C)cc3)c1C(N)=O)C2C(=O)O (centres undefined)	51	-	-	-	-	-
COc1ccc(C2=NN(C(=O)COC(=O)c3ccc(S(C)(=O)=O)c([N+](=O)[O-])c3)C(c3ccco3)C2)cc1 (centres undefined)	-	-	81	-	.	69
O=C(CSCC(=O)N1CCCCC1)Nc1nc(-c2ccc(Cl)s2)cs1	-	-	-	-	-	69
CC[N+]1=C(C)C(C)(C)c2cc(C)ccc21	-	-	-	55.7	-	68.5
C[C@H]1CN([C@@H](C)CO)C(=O)Cc2cc(NC(=O)CCC(F)(F)F)ccc2O[C@@H]1CN(C)Cc1ccc(Oc2ccccc2)cc1	.	.	.	-	.	.
CC(C)C(C)NC(=O)COc1ccc(Sc2ccc(OCC(=O)NC(C)C(C)C)cc2)cc1 (centres undefined)	-	-	-	-	-	66
Cc1ccc2nc(SCn3nnc4ccccc4c3=O)[nH]c2c1	-	-	-	-	-	-
O=C1C=C(N2CCOCC2)c2ccccc2C1=O	-	-	84.7	-	.	-
Cc1cccc2sc(NNC(=O)c3ccc(S(=O)(=O)N4CCCC(C)C4)cc3)nc12 (centres undefined)	-	-	-	-	-	63
COc1ccc(/C=N/NC(=O)Nc2cccc3nsnc23)cc1OC	-	-	-	.	-	62
C[C@@H]1CN([C@@H](C)CO)C(=O)c2cc(NS(=O)(=O)c3cccs3)ccc2O[C@@H](C)CCCCO[C@@H]1CN(C)S(=O)(=O)c1ccc(F)cc1	.	.	.	-	.	.
O=C(c1ccccc1)c1coc2c1C(=O)c1ccccc1C2=O	-	-	-	-	-	68
C#Cc1cccc(Nc2nc(NCc3ccccc3OC)nc3ccsc23)c1	-	.	.	-	.	74
CCc1ccc(-c2cn(-c3nc(C)cc(C)n3)c(=N)o2)cc1	-	-	-	.	-	91
Cc1ccc(SCn2nnc3ccccc3c2=O)c(C)c1	-	-	-	-	110	-
CN(C)CCCn1c(N)c(C#N)c2nc3ccccc3nc21	-	-	-	-	.	55
CSc1ccc(/C=C(\C#N)C(=O)NC2CCCCC2C)cc1 (centres undefined)	-	-	-	-	-	-
NC(=O)C1CCN(C2=C(NS(=O)(=O)c3ccc(Br)cc3)C(=O)c3ccccc3C2=O)CC1	-	-	68	-	-	-
Fc1ccccc1CSCc1nc2ccccc2[nH]1	-	-	-	-	90	-
O=C(c1ccccn1)N1CC2(C1)[C@@H](c1ccccc1)[C@H](CO)N2C(=O)C1CCC1	.	.	.	-	.	.
C[C@@H]1CN([C@@H](C)CO)C(=O)Cc2cc(NC(=O)Nc3ccc4c(c3)OCO4)ccc2O[C@H]1CN(C)Cc1ccc(C(=O)Nc2ccccc2N)cc1	.	.	.	-	.	.
CCCC(=O)Nc1ccc2c(c1)C(=O)N(C)[C@@H]1CC[C@@H](CC(=O)NCC3CC3)O[C@@H]1CO2	.	.	.	-	.	.
Cc1ccc(C(=O)Nc2ncc3c(Cl)cccc3n2)cc1	-	51	-	.	-	82
CN(C)c1ccc(C=c2c3ccccc3n3c2cc(-c2ccc(Cl)cc2)[n+]3C)cc1	62	-	97	-	-	54
CN1CCN(C2=C(NS(=O)(=O)c3ccccc3)C(=O)c3ccccc3C2=O)CC1	-	-	78	.	-	-
COC(=O)c1c(NC(=O)c2ccc([N+](=O)[O-])o2)sc2c1CCN(C(C)C)C2	-	-	63	-	-	-

Compound activity from PubChem.
